A selection: hits, their analogues and other compounds. The true share with any hit is near 1.2%.
GCN5L2 inh: inhibitors of human GCN5L2 histone acetyltransferase; GCN5L2 HAT assay, ThioGlo1 CoA-SH fluorescence; Potency, µM (top dose mostly 58.9 µM), most hits filed as inhibitors; hit rate 0.21% among 390,000; AID 504327
Target sequence (Q92830 whole entry, looked up): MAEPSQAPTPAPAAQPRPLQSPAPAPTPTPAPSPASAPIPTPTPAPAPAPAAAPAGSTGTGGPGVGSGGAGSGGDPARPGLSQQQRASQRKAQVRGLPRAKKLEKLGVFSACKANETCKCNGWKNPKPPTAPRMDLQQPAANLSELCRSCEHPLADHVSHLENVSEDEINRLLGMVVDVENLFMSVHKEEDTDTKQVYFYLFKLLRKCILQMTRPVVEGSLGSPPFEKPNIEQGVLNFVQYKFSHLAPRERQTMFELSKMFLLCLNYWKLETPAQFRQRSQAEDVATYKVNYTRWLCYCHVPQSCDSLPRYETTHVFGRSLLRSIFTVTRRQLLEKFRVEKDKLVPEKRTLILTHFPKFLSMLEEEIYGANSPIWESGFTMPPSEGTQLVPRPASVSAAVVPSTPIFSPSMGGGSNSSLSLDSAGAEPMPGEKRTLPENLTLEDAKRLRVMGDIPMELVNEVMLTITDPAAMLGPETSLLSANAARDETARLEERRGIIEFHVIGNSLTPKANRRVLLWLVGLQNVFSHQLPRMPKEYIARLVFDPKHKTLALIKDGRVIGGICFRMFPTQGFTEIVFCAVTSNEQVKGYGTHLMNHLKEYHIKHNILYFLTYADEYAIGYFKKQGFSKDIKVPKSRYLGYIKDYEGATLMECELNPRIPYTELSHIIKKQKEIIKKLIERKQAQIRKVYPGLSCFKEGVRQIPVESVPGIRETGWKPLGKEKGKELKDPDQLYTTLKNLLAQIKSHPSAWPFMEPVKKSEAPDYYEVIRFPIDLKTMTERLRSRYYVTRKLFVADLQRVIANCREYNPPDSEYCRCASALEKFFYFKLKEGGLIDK
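GCN5L2 (20 nM) in 50mM HEPES pH 7.5, 0.1mM EDTA, 0.01% Tween-20 preincubated 15 min with compounds at room temperature. Reaction started with H3(1-25) 75uM, acetyl-CoA 70uM, ThioGlo1 50uM; CoA-thiol fluorescence (Ex340/Em540) read at 0 and 20 min.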
TexasRed fluor: counter-screen for TRb-SRC2 inhibitors: fluorescence interference. TRb/SRC2 Texas Red total fluorescence interference. Potency, µM (highest dose often 106 µM). hit rate 0.29% among 280,000. AID 1479; active means well fitted curve in either direction with a large enough effect; inconclusive means small, poorly fitted or top-dose-only effect
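Flags fluorescent or light-absorbing compounds by total fluorescence, S + 2P, at 555 nm excitation and 632 nm emission. Mixture: 20 nM Texas Red SRC2 peptide, 0.6 uM human TRb LBD, 1 uM T3, 5% DMSO; compound exposure 5 h at ambient temperature.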
TRb-SRC2 inh: disrupts binding of human TR beta to SRC2 | Potency, µM (top dose mostly 106 µM), usual class: inhibitors | TRbeta-SRC2 peptide binding, fluorescence polarization; receptor liganded with 1 µM T3 | hit rate 0.065% among 280,000; further: nearly all actives have a fitted effect of over 50% in size
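Polarization signal, normalized between peptide-alone and full complex controls, measured compound effects on T3-liganded human TRb LBD (0.6 uM) binding 20 nM Texas Red SRC2 peptide after 5 hr.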
VDR inh: vitamin D3 receptor (human) inhibition. VDR-SRC2-3 peptide fluorescence polarization, 2 h. Potency, µM, usual class: inhibitors. hit rate 0.93% among 400,000. AID 504847
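Inhibition of the VDR/SRC2-3 peptide interaction is quantified by fluorescence polarization. Compounds (23 nl, pintool) incubate with the reagents for 2 hours at ambient room temperature.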
GoLoco inh red: RGS12 GoLoco-Gai1 interaction inhibition | Gai1:RGS12 GoLoco peptide FP, rhodamine, 10 min | P63096 | Potency, µM (titrated, usually from 61.6 µM), usual class: inhibitors | AID 880 | hit rate 0.44% among 230,000; active means well fitted inhibition curve with a large enough effect, not every such curve was filed as active; inactive means no such curve, though single readings can be large or run the other way; further: nearly all actives have a fitted effect of over 30% in size
USP1-UAF1 confirm: validation of human USP1/UAF1 inhibitors; shares compounds with VDR inh; Ub-Rhodamine cleavage, fluorescence kinetic read; Potency, µM (top dose mostly 56.8 µM), usual class: inhibitors; hit rate 50% among 50; AID 540327
VDR inh confirm: confirmation of human vitamin D receptor inhibitors; hit rate 89% among 840; VDR-coactivator inhibition assay, qHTS confirmation; Potency, µM, usual class: inhibitors; shares compounds with VDR inh
VDR FP fluor: confirmation of human VDR-coactivator binding inhibitors, fluorescein label; shares compounds with VDR inh; VDR-coactivator binding, fluorescein fluorescence polarization; Potency, µM (top dose mostly 57.1 µM), hits mostly inhibitors; hit rate 48% among 840; AID 602200
VDR bla reporter: confirmation of human vitamin D receptor inhibitors in reporter cells; Potency, µM (top dose mostly 46.1 µM), hits mostly inhibitors; VDR beta-lactamase reporter cells, FRET ratio; cells co-treated with VDR agonist LG190178; shares compounds with VDR inh; AID 602202; hit rate 23% among 840
VDR cytotox: cell toxicity, VDR inhibitor hit counter-screen | Potency, µM (top dose mostly 48.3 µM), usual class: cytotoxic | hit rate 18% among 840 | shares compounds with VDR inh | AID 602204 | cytotoxicity counter-screen, cell viability, qHTS; further: nearly all actives have a fitted effect of over 75% in size
Each line names hits and unclear results; the compound was inactive in the other large screens (follow-up assays come after a bar, where shown); ! = not confirmed by another sample. Unless noted, the call rests on the fitted dose curve; in most records, active means well fitted curve in the direction sought with a large enough effect; inconclusive means small, poorly fitted or top-dose-only effect, or another doubt; inactive means no such curve, though single readings can be large; an effect the other way counts as inactive or inconclusive.

O=C1OCCN1C(=O)[C@H]1[C@H](c2ccccc2)C(c2ccccc2)=NN1c1ccc(Br)cc1	GCN5L2 inh inconclusive
C[N+](C)(C)C(C1=CCCC1=O)c1ccccc1 (configuration not stated)	none (no result: GCN5L2 inh, TexasRed fluor, TRb-SRC2 inh, VDR inh)
N=C(N)SCCSC(=N)N	none (no result: GCN5L2 inh, TexasRed fluor, TRb-SRC2 inh, VDR inh)
CC1(C)CC(=O)C(C(C2=C(O)CC(C)(C)CC2=O)c2ccc(Br)s2)C(=O)C1 (configuration not stated)	VDR inh 10µM | VDR inh confirm 4.23 | VDR FP fluor 2.82µM | VDR bla reporter inactive | VDR cytotox inconclusive
COCCN(CC(=O)NC1CCCCC1)C(=O)/C=C/C(=O)c1ccc(OC)cc1O	VDR inh 15.8µM | VDR inh confirm 9.47 | VDR FP fluor inconclusive | VDR bla reporter 20.6µM | VDR cytotox inconclusive
C=CCOc1cccc(C(=O)/C=C2/C(=O)Nc3ccccc32)c1	VDR inh inconclusive (no result: TexasRed fluor, TRb-SRC2 inh, GoLoco inh red) | VDR inh confirm 8.44 | VDR FP fluor 8.91µM | VDR bla reporter inconclusive | VDR cytotox inconclusive
C=CCn1cccc(/C=C/C(=O)c2ccc(C(C)(C)C)cc2)c1=S	VDR inh inconclusive | VDR inh confirm 7.08 | VDR FP fluor 7.08µM | VDR bla reporter inconclusive | VDR cytotox inconclusive
CC[C@H](CN(C)C)C(=O)c1ccco1	none (no result: GCN5L2 inh, TexasRed fluor, TRb-SRC2 inh, VDR inh)
COc1cccc(C(C2=C(O)CC(C)(C)CC2=O)C2C(=O)CC(C)(C)CC2=O)c1 (configuration not stated)	VDR inh inconclusive
O=C(c1ccc(Cl)cc1)C(CN1CCCCC1)c1ccccc1 (configuration not stated)	VDR inh 20µM (no result: TexasRed fluor, TRb-SRC2 inh, GoLoco inh red) | VDR inh confirm inconclusive | VDR FP fluor 22.4µM | VDR bla reporter 13µM | VDR cytotox 18.4µM
CC(=O)NCCCC[C@H](NC(=O)OC(C)(C)C)C(=O)Nc1ccc2c(C(F)(F)F)cc(=O)oc2c1	GCN5L2 inh inconclusive (no result: GoLoco inh red)
O=C1/C(=C/c2cccc([N+](=O)[O-])c2)CCc2ccccc21	VDR inh inconclusive | VDR inh confirm 12.6 | VDR FP fluor 25.1µM | VDR bla reporter inconclusive | VDR cytotox inconclusive
CCOc1ccc(C2C(C(=O)c3ccc(C)o3)=C(O)C(=O)N2c2cc(C)on2)cc1OC (configuration not stated)	none (no result: TexasRed fluor, TRb-SRC2 inh, GoLoco inh red)
OC[C@H](CCc1c[nH]c2ccccc12)c1c[nH]c2ccccc12	none (no result: GCN5L2 inh, TexasRed fluor, TRb-SRC2 inh, VDR inh)
CC1(C)CC(=O)C(C(c2cc([N+](=O)[O-])ccc2Cl)C2C(=O)CC(C)(C)CC2=O)C(=O)C1	none (no result: GCN5L2 inh, TexasRed fluor, TRb-SRC2 inh, GoLoco inh red)
COC(=O)C1=CO[C@@H](C)[C@@H]2CN3CCc4c([nH]c5ccccc45)[C@@H]3C[C@H]12	none (no result: GoLoco inh red)
Cc1ccc(-c2cc(C(=O)O)c3cc(Br)ccc3n2)o1	GCN5L2 inh inconclusive, VDR inh 31.6µM | VDR inh confirm 26.7 | VDR FP fluor inconclusive | VDR bla reporter inactive | VDR cytotox inactive
O=C1Nc2ccc(I)cc2/C1=C/c1cc(Br)c(O)c(Br)c1	GCN5L2 inh 22.4µM, TexasRed fluor inconclusive, VDR inh 25.1µM | USP1-UAF1 confirm 74.4µM
Cc1cccc(C(=O)Oc2csc(=S)n2C(=O)c2cccc(C)c2)c1	VDR inh inconclusive | VDR inh confirm 8.91 | VDR FP fluor 2.82µM | VDR bla reporter inactive | VDR cytotox inactive
Cc1ccc(-c2cc(C(=O)NN3CCOCC3)c3cc(Br)ccc3n2)o1	none
COc1cccc(C(=O)/C=C/c2ccc(SC)cc2)c1	VDR inh inconclusive
O=C(CCS(=O)(=O)c1nc(-c2cccs2)cc(C(F)(F)F)n1)Nc1ccc(F)c(Cl)c1	VDR inh 22.4µM (no result: GoLoco inh red) | VDR inh confirm 3.16 | VDR FP fluor 3.55µM | VDR bla reporter inconclusive | VDR cytotox inconclusive
c1ccc(CCc2nn3c(Cc4ccccc4)nnc3s2)cc1	VDR inh 79.4µM | VDR inh confirm 28.2 | VDR FP fluor 25.1µM | VDR bla reporter inactive | VDR cytotox inconclusive
CC(C)c1nnc(NC(=O)CCS(=O)(=O)c2nc(-c3cccs3)cc(C(F)(F)F)n2)s1	VDR inh 22.4µM | VDR inh confirm 9.47 | VDR FP fluor inconclusive | VDR bla reporter inconclusive | VDR cytotox inconclusive
Cc1ccc(C(C2=C(O)CC(C)(C)CC2=O)C2C(=O)CC(C)(C)CC2=O)s1 (configuration not stated)	VDR inh 50.1µM | VDR inh confirm 10.6 | VDR FP fluor 7.94µM | VDR bla reporter inactive | VDR cytotox inconclusive
COc1ccc(C(=O)/C=C/C(=O)N(CC(=O)NC2CCCCC2)Cc2cccs2)c(O)c1	VDR inh 44.7µM | VDR inh confirm 15 | VDR FP fluor inconclusive | VDR bla reporter 7.31µM | VDR cytotox 14.6µM
CN1CCN(C(c2ccc(Br)cc2)c2cc(Cl)c3cccnc3c2O)CC1 (configuration not stated)	VDR inh inconclusive (no result: TexasRed fluor, TRb-SRC2 inh, GoLoco inh red) | VDR inh confirm 7.94 | VDR FP fluor 3.16µM | VDR bla reporter 23.1µM | VDR cytotox inconclusive
CCCCOC(=O)CC(CC(=O)OCCCC)(OC(C)=O)C(=O)OCCCC	none (no result: GCN5L2 inh, VDR inh, GoLoco inh red)
CCC(=O)N(CC)C1=C(O)c2ccccc2C(=O)C1=O	VDR inh 79.4µM | VDR inh confirm inconclusive | VDR FP fluor inconclusive | VDR bla reporter inconclusive | VDR cytotox inconclusive
CCCCC1C(=O)N(c2ccccc2)N(c2ccc(O)cc2)C1=O (configuration not stated)	VDR inh 11.2µM! | VDR inh confirm inconclusive | VDR FP fluor 14.1µM | VDR bla reporter 6.51µM | VDR cytotox 21.2µM
N#CN=c1snc(-c2ccccc2)n1-c1ccc(Cl)cc1	none (no result: GCN5L2 inh, TexasRed fluor, TRb-SRC2 inh, GoLoco inh red)
CC(C)(Sc1ccc(CCN(CCCCC2CCCCC2)C(=O)NC2CCCCC2)cc1)C(=O)O	GCN5L2 inh 12.6µM, VDR inh 39.8µM | USP1-UAF1 confirm 33.2µM
Cc1sc(C(C2C(=O)CC(C)(C)CC2=O)C2C(=O)CC(C)(C)CC2=O)cc1[N+](=O)[O-]	VDR inh inconclusive | VDR inh confirm 6.31 | VDR FP fluor 3.98µM | VDR bla reporter inactive | VDR cytotox inactive
CCOC(=O)Oc1c(OC)cc(C(=O)O[C@H]2C[C@H]3CN4CCc5c([nH]c6cc(OC)ccc56)[C@@H]4C[C@H]3[C@@H](C(=O)OC)[C@@H]2OC)cc1OC	GCN5L2 inh inconclusive

Screening results from PubChem.
